Test: qHTS profiling of the MIPE4 collection as inhibitors of Plasmodium falciparum (DD2) proliferation (AID 743345)
Conditions: P. falciparum Dd2 in erythrocytes, SYBR Green DNA, 72 h; at 28.5 µM (top of the series) unless noted
Source text: Plasmodium falciparum is a virulent malarial parasite that kills 1-2 million people worldwide each year. Transmitted by mosquitoes, the sporozoite form of the parasite enters the blood stream to infect hepatocytes, where they become merozoites that infect red blood cells (erythrocytes). Within erythrocytes, merozoites begin a […] cycle of growth and division, after which the parasite is released to infect new red blood cells. Gametocytes, which form within erythrocytes as well, circulate in the bloodstream and are ingested by the mosquito, thereby completing the life cycle. To profile malarial isolates for differential chemical responses and to identify inhibitors of malarial growth, an assay that measures P. falciparum growth and replication within erythrocytes was employed. This assay uses a DNA binding fluorescent dye (SYBR Green) to detect parasite DNA following cell lysis. Because mature erythrocytes lack DNA, only Plasmodium-derived DNA is detected.
The SYBR Green viability assay was adapted from a method described previously (Plouffe et al., 2008). For screening 3 ul culture medium was dispensed into 1536 well black clear bottom plates (Aurora Biotechnologies) using a Multidrop Combi (Thermo Fisher Scientific Inc.), 23 nL compounds in DMSO were added by a pin tool (Kalypsys), and 5 ul of erythrocytes infected with P. falciparum (0.3% parasitemia, 2.5% hematocrit final concentration) were added. The plates were incubated at 37 C in a humidified incubator in 5% CO2 for 72 h, and 2 ul lysis buffer (20 mM Tris HCl, 10 mM EDTA, 0.16% saponin, 1.6% triton X, 10X SYBR Green I supplied as 10,000X […] by Invitrogen) was added to each well. The plates were mixed for 25 sec with gentle shaking and incubated overnight at room temperature in the dark. The following morning, fluorescence intensity at 485(14) nm excitation and 535(25) nm emission wavelengths was measured on an EnVision (Perkin Elmer) plate reader. Plate reads were normalized relative to the control inhibitor (0.29 uM artemisinin) and vehicle (DMSO) wells present on each plate and then corrected by an algorithm using vehicle-only control plates at the beginning and end of the compound plate stack.

SMILES | parasite growth remaining, % of DMSO control (lower = more inhibition) [%]
CC(O)=C(C#N)C(=O)Nc1cc(Br)ccc1Br | 97
COCC1(CO)C(=O)C2CCN1CC2 (stereo not given) | 85.2
C[C@](O)(COc1ccc(C#N)cc1)C(=O)Nc1ccc(C#N)c(C(F)(F)F)c1 | 92.3
CC(=O)O[C@@]12CO[C@H]1C[C@H](O)[C@@]1(C)C(=O)[C@H](O)C3=C(C)[C@@H](O)C[C@@](O)([C@@H](OC(=O)c4ccccc4)[C@@H]21)C3(C)C | 94.5
CCCCN1CCC(CNC(=O)c2c3n(c4ccccc24)CCCO3)CC1 | 56.2
CC(C)N[C@@H]1CCn2c(=O)[nH]c3cccc(c32)[C@@H]1O | 104
CN[C@@H]1Cc2cccc3[nH]c(=O)n(c23)C1 | 105
C[C@H]([C@H](O)CCC(C)(C)O)[C@H]1CC[C@@]2(O)C3=CC(=O)[C@@H]4C[C@@H](O)[C@@H](O)C[C@]4(C)[C@@H]3CC[C@]12C | 99.4
CCOC(=O)Nc1ccc(NCc2ccc(F)cc2)cc1N | 13.7
CC1(N2CCC(n3c([C@@H]4CCCNC4)nc4ccccc43)CC2)CCCCCCC1 | 11.2
O=c1[nH]c2ccccc2n1C1CCN(Cc2ccc(-c3[nH]c4cc5ncnc5cc4nc3-c3ccccc3)cc2)CC1 | 6.7
Cc1c(N)nc([C@H](CC(N)=O)NC[C@@H](N)C(N)=O)nc1C(=O)N[C@H](C(=O)N[C@@H](C)[C@H](O)[C@@H](C)C(=O)N[C@@H](C(=O)NCCc1nc(-c2nc(C(=O)NCCC[S+](C)C)cs2)cs1)[C@@H](C)O)C(O[C@H]1O[C@H](CO)[C@H](O)[C@@H](O)[C@@H]1O[C@H]1O[C@H](CO)[C@@H](O)[C@H](OC(N)=O)[C@H]1O)c1cnc[nH]1 (stereo not given in full) | 9.76
COC(=O)[C@@H](N)CCCN=C(N)N[N+](=O)[O-] | 94.8
CCc1c(C(=O)C(N)=O)c2c(OCC(=O)O)cccc2n1Cc1ccccc1 | 97.5
CCN1C[C@]2(OC(=O)c3ccccc3NC(C)=O)CC[C@H](OC)[C@@]34[C@H]5CC6[C@@H](OC)C[C@](O)(C(C[C@@H]23)[C@@H]14)[C@@]5(O)[C@@H]6OC | 94
N#C[C@H](O[C@@H]1O[C@H](CO[C@@H]2O[C@H](CO)[C@H](O)[C@H](O)[C@H]2O)[C@H](O)[C@H](O)[C@H]1O)c1ccccc1 | 17.6
Cc1ccccc1-n1c(Cn2ncc3c(N)ncnc32)nc2cccc(C)c2c1=O | 94.1
CC(=Cc1csc(C)n1)[C@@H]1C[C@H]2O[C@@H]2CCC[C@H](C)[C@@H](O)[C@@H](C)C(=O)C(C)(C)[C@@H](O)CC(=O)O1 | 16.1
CC1=NN=C(c2ccc(N)cc2)c2cc3c(cc2C1)OCO3 | 108
C[C@]12Cc3cn[nH]c3C[C@@H]1CC[C@@H]1[C@H]2CC[C@@]2(C)[C@H]1CC[C@]2(C)O | 90

SMILES | parasite growth remaining, % of DMSO control (lower = more inhibition) [%]
C1=C2CCCN[C@H]2[C@@H]2C[C@H]1[C@@H]1CCCCN1C2 | 84.7
C=C1C[C@H]2[C@H]3CCC(=O)[C@@]3(C)CC[C@@H]2[C@@]2(C)C=CC(=O)C=C12 | 90.6
CN1CCN(c2ccc([N+](=O)[O-])c3no[n+]([O-])c23)CC1 | 95.3
Cn1cncc1[C@@](N)(c1ccc(Cl)cc1)c1ccc2c(c1)c(-c1cccc(Cl)c1)cc(=O)n2C | 33.3
COc1ccc(C(=O)c2c(C)n(CCN3CCOCC3)c3cc(I)ccc23)cc1 | 85
CC(C)(O)C=CC(=O)[C@](C)(O)[C@H]1[C@H](O)C[C@]2(C)[C@@H]3CC=C4[C@@H](C=C(O)C(=O)C4(C)C)[C@]3(C)C(=O)C[C@@]12C | 7.06
C=CCON=C(C[C@H]1O[C@@H]2O[C@]3(C)CC[C@@H]4[C@H](C)CC[C@@H]([C@H]1C)[C@@]24OO3)[C@H]1O[C@@H]2O[C@]3(C)CC[C@H]4[C@H](C)CC[C@@H]([C@@H]1C)[C@@]24OO3 | 7.38
Oc1ccc2c3c1O[C@H]1c4[nH]c5c(c4C[C@@]4(O)[C@@H](C2)N(CC2CC2)CC[C@]314)C[C@@]1(O)[C@H]2Cc3ccc(O)c4c3[C@@]1(CCN2CC1CC1)[C@H]5O4 | 25.9
O=[N+]([O-])c1ncc[nH]1 | 99.8
CC[C@H]1C=CC=CC[C@@H](C)[C@H](O)[C@@](C)(O)C(=O)[C@@H](C)[C@H](O)[C@@H](C)C(=O)[C@@H](C)[C@H](O)[C@@H](C)C=CC(=O)O[C@@H]2[C@@H](C)[C@H](CC1)O[C@]1(CC[C@H](C)[C@H](C[C@@H](C)O)O1)[C@H]2C | 6.38
c1ccc2c(CN3CCNCC3)cccc2c1 | 53.1
CC[C@@H]1[C@@H](C)O[C@@](O)([C@@H](C)[C@H](O)[C@H](C)[C@H]2OC(=O)C=CC=C[C@@H](C)[C@@H]([C@@H](C)[C@@H](O)[C@H](C)[C@@]3(O)C[C@H](O[C@H]4C[C@H](O)[C@H](O)[C@H](C)O4)[C@H](CC)[C@@H](C)O3)OC(=O)C=CC=C[C@@H]2C)C[C@H]1O[C@H]1C[C@H](O)[C@H](O)[C@H](C)O1 | 6.07
CC(C)(O)C(=O)Nc1ccc([N+](=O)[O-])c(C(F)(F)F)c1 | 97.4
CC(C)[C@]12O[C@@H]1[C@@H]1O[C@]13[C@]1(O[C@H]1C[C@@H]1C4=C(CC[C@@]13C)C(=O)OC4)[C@H]2O | 77
C[C@]12CC[C@H]3[C@@H](CCC4=CC(=O)CC[C@@]43C)[C@H]1CC[C@H]2OC(=O)CCC1CCCC1 | 15.6
O=c1[nH]c2ccc(Cl)cc2c(N[C@@H]2CN3CCC2CC3)c1-c1nc2ccccc2[nH]1 | 5.74
COc1ccc2c(c[n+](C)c3c4cc5c(cc4ccc23)OCO5)c1OC | 74.8
CC(C)(C)[C@]1(O)C[C@@H]2OC(=O)C[C@@]23C(=O)O[C@@H]2OC(=O)[C@H](O)C213 (stereo not given in full) | 99.7
CC(N[C@H]1C[C@H]1c1ccccc1)c1ccc2c(c1)OCCO2 (stereo not given in full) | 74.9
Cc1nc(-c2ccc(-c3ccc(C(=O)N4CCc5cc6c(cc54)C4(CCN(C)CC4)CO6)cc3)c(C)c2)no1 | 101

From PubChem BioAssay (NCATS)
